The entries come from a sample that favours hits as a whole.
MgrA-DNA mod: modulators of Staphylococcus aureus MgrA DNA binding; fluorescence polarization; inhibition, % (concentration not given with the values); 84,000 tested, 0.13% active; in the data active = inhibition above about 30%, passing the limit was not always enough;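 note: 0% = protein plus DNA without compound and 100% = DNA alone without protein; higher means less MgrA bound to DNA so lower polarization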
Numbers without * were called inactive.

SMILES	MgrA-DNA mod
CC(=O)Nc1ccccc1N1CCCCC1	0
Cc1ccc(SCC(=O)Nc2ccc(C#N)cc2)cc1	0
CCC(C)N1C(=O)/C(=C\c2cnn(-c3ccccc3)c2)C(=O)NC1=S (stereo not drawn)	63*
CC(=O)Nc1sccc1C(=O)O	-2
O=C(CN1CCCCC1)N1CCCC(c2nc3sc4c(c3c(=O)[nH]2)CCCC4)C1 (stereo not drawn)	-2
O=C1c2ccccc2-c2nc(-c3ccccc3)cc3cccc1c23	3
NCCNc1cc(-c2ccccc2)nc2ccccc12	0
O=C1NC(=O)N(c2ccccc2)C(=O)/C1=C\c1ccc(C(=O)O)cc1	5
COC(=O)C1=CN(CC23CC4CC(CC(C4)C2)C3)C=C(C(=O)OC)C1c1cccs1	-2
Cc1ccc(C)n1C(Cc1c[nH]c2ccccc12)C(=O)O (stereo not drawn)	66*
O=C(O)c1ccc(N2CCCC2)cc1	-6
COC(=O)c1sccc1NCc1ccccc1	0
CC1(C)CC(=O)C2=C(C1)OC(N)=C(C#N)C2c1ccccc1 (stereo not drawn)	2
O=C(COC(=O)c1cncc(Br)c1)Nc1ccccc1	-1
O=C1C=CC(=O)C(Sc2nnnn2-c2ccccc2)=C1	75*
COC(=O)CSc1nc(C)nc(SC)c1C#N	-2
COC(=O)CN(Cc1ccccc1)S(=O)(=O)c1ccc2c(c1)OCCO2	-3
CC1=C(C(=O)c2ccccc2)CNC(=S)N1	-1
C=CCNc1ncnc2sccc12	-1
COC(=O)C(C(=O)OC)C(Nc1ccccc1)c1ccccc1 (stereo not drawn)	101*
CC(=O)c1ccc2c(c1)C1C=CCC1C(c1ccc(Cl)cc1Cl)N2 (stereo not drawn)	4
COc1ccc2nc(N3CCOCC3)[nH]c2c1	1
CCN(C(=O)CSc1nccn1C)c1ccccc1	0
CN1C(=O)C(=Cc2cccn2-c2ccccc2)C(=O)N(C)C1=O	-1

Screening results from PubChem BioAssay.
